# Measurements: paper PMC4336329 (PLoS ONE, 2015)
# Among all 310,000 compounds or so, about 14,000 (4.5%) showed an effect of 50% or more. Effects have a minus sign here. The sample holds strong results, similar compounds and a random draw of the others, so the mix is not that of the screen.
# Molecular target: human ether-à-go-go-related gene (hERG) potassium channel (human, UniProt Q12809)
# Assay: primary screen, population patch clamp on CHO cells stably expressing hERG; higher = less effect of the substance
# 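Further: peak tail current of the secondary pulse compared with the same well before compound.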
# Sequence of human ether-à-go-go-related gene (hERG) potassium channel (Q12809 whole entry, looked up): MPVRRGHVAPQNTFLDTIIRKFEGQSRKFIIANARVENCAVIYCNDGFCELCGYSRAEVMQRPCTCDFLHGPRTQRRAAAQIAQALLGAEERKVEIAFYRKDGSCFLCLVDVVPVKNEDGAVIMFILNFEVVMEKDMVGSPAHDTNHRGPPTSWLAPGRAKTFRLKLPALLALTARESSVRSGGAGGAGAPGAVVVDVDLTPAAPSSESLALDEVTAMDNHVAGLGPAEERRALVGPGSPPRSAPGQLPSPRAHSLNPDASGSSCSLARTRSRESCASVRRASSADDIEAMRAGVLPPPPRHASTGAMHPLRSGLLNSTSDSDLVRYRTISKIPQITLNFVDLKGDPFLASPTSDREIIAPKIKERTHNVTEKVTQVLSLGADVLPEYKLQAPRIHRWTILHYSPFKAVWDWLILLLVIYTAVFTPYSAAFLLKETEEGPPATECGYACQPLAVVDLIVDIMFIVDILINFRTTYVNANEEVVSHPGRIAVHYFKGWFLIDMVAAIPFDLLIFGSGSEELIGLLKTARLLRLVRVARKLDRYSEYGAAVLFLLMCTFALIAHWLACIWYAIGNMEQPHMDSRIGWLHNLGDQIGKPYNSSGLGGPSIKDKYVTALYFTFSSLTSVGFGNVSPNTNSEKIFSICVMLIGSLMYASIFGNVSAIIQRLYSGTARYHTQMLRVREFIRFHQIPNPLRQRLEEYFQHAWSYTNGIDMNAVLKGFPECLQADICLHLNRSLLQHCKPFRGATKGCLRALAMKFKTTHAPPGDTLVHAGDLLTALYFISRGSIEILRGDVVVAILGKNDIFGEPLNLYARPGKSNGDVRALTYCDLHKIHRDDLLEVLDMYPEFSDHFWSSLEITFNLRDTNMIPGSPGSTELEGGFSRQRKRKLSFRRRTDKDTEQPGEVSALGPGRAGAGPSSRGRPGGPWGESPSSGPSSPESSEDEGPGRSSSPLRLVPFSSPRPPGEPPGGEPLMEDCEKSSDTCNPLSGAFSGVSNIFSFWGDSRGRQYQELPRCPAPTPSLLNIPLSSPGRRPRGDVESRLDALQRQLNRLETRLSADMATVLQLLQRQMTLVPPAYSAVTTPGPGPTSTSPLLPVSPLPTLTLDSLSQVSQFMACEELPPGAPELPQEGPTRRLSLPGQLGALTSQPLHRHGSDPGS
row,SMILES,"hERG current change (%, negative = inhibition) at 10uM"
1,CCN(CC)CCSc1nnc2c3ccccc3n(Cc3ccccc3)c2n1,-75.4%
2,OCC1OC(n2cnc3ccccc32)CC1O (centres unmarked),10.8%
3,Cc1cccc(N(C(=O)Cc2cccs2)C(C(=O)NC2CCCC2)c2ccncc2)c1 (centres unmarked),8.83%
4,Cc1nc2ccc([N+](=O)[O-])cc2[nH]1,7.21%
5,CN1CCN(c2ccc(S(C)(=O)=O)cc2[N+](=O)[O-])CC1,-2.78%
6,O=C(Cc1ccccc1F)NC1CCSc2ccccc21 (centres unmarked),-13%
7,CC(C)=CCOc1c2occc2cc2ccc(=O)oc12,-17.9%
8,COc1ccccc1N1CCN(S(=O)(=O)Cc2ccccc2Cl)CC1,-2.74%
9,Cc1ccc(N2C(=O)CC(Sc3cccs3)C2=O)cc1 (centres unmarked),12%
10,CC(C)CC(=O)N/N=C/c1c(N)n(C)c(=O)n(C)c1=O,21.7%
11,CCOc1ccc(N2C(=O)CC(NCCNc3ccc(C(=O)c4cccs4)cc3)C2=O)cc1 (centres unmarked),-71.5%
12,C=C(C)CSc1nnc(-c2ccccc2)n1N,-1.72%
13,O=C(O)CC(NC(=O)C(c1ccccc1)c1ccccc1)c1cccc([N+](=O)[O-])c1 (centres unmarked),2.05%
14,O=C(Nc1ccccc1)/C(=C/c1cccnc1)NC(=O)c1ccccc1,2.08%
15,Cc1cc(C)n2nc(SCCOc3ccc(F)cc3)nc2n1,-68.8%
16,CC1CC(C)CN(CCOCCSc2ccc(Cl)cc2)C1.O=C(O)C(=O)O (centres unmarked),-72.4%
17,CCn1cc(CN2CCCC(CO)(Cc3cccc(Cl)c3)C2)cn1 (centres unmarked),-10.8%
18,CCOC(=O)c1c(CN2CCCCC2)n(C)c2cc(Br)c(OC)cc12,-31.7%
19,Cc1c(S(=O)(=O)Nc2ccc3c(c2)OCCO3)c(=O)n(C)c(=O)n1C,-10.7%
20,CCn1cc(CN2CCCC(C(=O)c3cccc(OC)c3)C2)c(C)n1 (centres unmarked),-21.3%
21,COc1ccc(N2CCN(C(=O)CCS(=O)(=O)c3cccc4nsnc34)CC2)cc1,-23.9%
22,COc1ccc(-c2cc(=O)n(-c3nc4ccccc4[nH]3)[nH]2)cc1,-53.1%

row,SMILES,"hERG current change (%, negative = inhibition) at 10uM"
1,Cc1nn(-c2ccccc2)c(C)c1C(=O)OCC(=O)N1CCN(S(=O)(=O)c2ccccc2)CC1,-11%
2,CC(C)(O)c1ccc2c(c1)CCC1C(C)(C(=O)O)CCCC21C (centres unmarked),4.17%
3,COc1ccccc1NC(=O)CCS(=O)(=O)c1ccccc1,12.7%
4,CC(NC(=O)Cc1ccccc1F)c1ccc(F)cc1 (centres unmarked),6.9%
5,CCc1ccc(NC2CC(=O)N(CCc3ccc(OC)c(OC)c3)C2=O)cc1 (centres unmarked),-13.4%
6,COc1ccc(N2CCN(CC(=O)c3ccc(Cl)cc3)CC2)cc1,10.5%
7,O=C(Nc1cc(C(=O)N2CCCC2)ccc1N1CCCC1)C1CC1,-12.9%
8,Cc1cccnc1NC(=O)Cn1c(=O)oc2ccccc21,23%
9,Cn1c(=O)[nH]c(=O)c2c1nc(Br)n2Cc1cccc(Br)c1,15.1%
10,O=S(=O)(c1ccc(Cl)cc1)N1CCC(N2CCCCCC2)CC1,-49.9%
11,C#CCOC(=O)c1ccccc1C(=O)O,7.07%
12,CCN1CCN(CCCNC(=O)c2cc3c(s2)-c2ccccc2OC3)CC1,-66.7%
13,CC(=O)c1c(C(C)=O)c(C)n(C2CCCCC2)c1C,2.97%
14,CC1CCN(S(=O)(=O)c2ccc(NC(=O)CN3CCCCCC3)cc2)CC1,-31.2%
15,Cn1cnnc1Sc1cc(N2CCNCC2)ccc1[N+](=O)[O-],7.66%
16,Cl.O=C(CNCc1cccs1)Nc1ccc(S(=O)(=O)N2CCCCC2)cc1,-70.9%
17,O=C(NCC(=O)N(CCN1CCOCC1)C(C(=O)NC1CCCC1)c1cccs1)c1ccco1 (centres unmarked),-0.929%
18,O=C(CCOc1ccccc1)Nc1ccnn1C1CCN(Cc2ccc(F)cc2)CC1,-59.1%
19,C/C(=N\NC(=O)c1cc(O)cc(O)c1)c1ccc(NC(=O)Cc2ccccc2)cc1,14.2%
20,CCc1cccc(NC(=O)CCc2c(C)nn(-c3ccc(N4CCCCC4)nn3)c2C)c1,-19%
21,O=C(COC(=O)c1cc(Cl)ccc1O)NC(=O)NCc1ccccc1,4.6%
22,CC(=O)C1=C(O)C(=O)N(Cc2cccnc2)C1c1ccc(C(C)C)cc1 (centres unmarked),17.1%

row,SMILES,"hERG current change (%, negative = inhibition) at 10uM"
1,O=C(c1cnc2n(c1=O)CCS2)N1CCN(c2ccccc2F)CC1,-5.65%
2,O=C(N/N=C/c1ccc(O)c(O)c1O)/C(=C/c1ccc([N+](=O)[O-])cc1)NC(=O)c1ccccc1,12.4%
3,COc1ccccc1NC(=O)c1cc(OC)c(OC)cc1[N+](=O)[O-],4.44%
4,CC(C)(C)NCC(O)(c1ccc(Cl)cc1)c1ccc(Cl)cc1,-13.8%
5,CNC(=O)c1ccccc1NC(=O)C1CC(=O)N(c2ccc(OC)cc2)C1 (centres unmarked),-12.3%
6,CC1(C)CC(=O)C(C=NCCN2CCN(C(=O)Cc3ccc(Cl)cc3)CC2)=C(O)C1,-62%
7,CC(=O)N1CCN(c2nnc(-c3ccccc3)c3ccccc23)CC1,3.22%
8,CCCC(O)(CCN1CCOCC1)c1ccc(Cl)cc1 (centres unmarked),3.77%
9,C=C(C)C(=O)Nc1cccc(C2=NOC3(C2)C[C@@H](C(N)=O)N(C(=O)C(=C)C)C3)c1 (some centres unmarked),7.14%
10,CCc1ccc(NC(=S)NC2CC3CCCC(C2)N3Cc2cccs2)cc1 (centres unmarked),-20.4%
11,Cc1ccc(-c2cc(-c3ccccc3)nc(N(C)N)n2)cc1,16.7%
12,COc1ccc(N2CCN(c3ccc(C(=O)O)cc3[N+](=O)[O-])CC2)cc1,11%
13,CC(C)C[C@@H](C(=O)NC1CCN(Cc2ccccc2)CC1)N1C(=O)N2CCc3c([nH]c4ccccc34)[C@@]2(C)C1=O,-53.2%
14,Cc1ccc(NC(=S)NC2CC3CCCC(C2)N3Cc2cccs2)cc1 (centres unmarked),-56.5%
15,COc1ccc(N2CCN(C(=O)COC(=O)CCc3ccccc3)CC2)cc1,-0.829%
16,Cl.N=c1n(CCN2CCCCC2)c2ccccc2n1CC(O)c1ccc(Cl)c(Cl)c1 (centres unmarked),-105%
17,CCOc1ccc(Br)cc1C(=O)N/N=C/c1cccnc1,1.64%
18,Cc1ccc(-n2c(N)c(C(=O)N3CCN(C)CC3)sc2=S)cc1,-30.4%
19,O=C(O)CCCC(=O)Nc1ccc(Oc2cccc(C(F)(F)F)c2)nc1,19.4%
20,CCCCN1CCCC1CNC(=O)c1cc(C#N)c2ccccc2c1OC (centres unmarked),-64.3%
21,COc1ccc(/C(C)=N/Nc2nc3ccccc3n3cnnc23)cc1OC,-19.4%
22,O=C(CSc1nnc(-c2ccc(S(=O)(=O)N3CCCC3)cc2)o1)NCc1ccco1,-7.57%

row,SMILES,"hERG current change (%, negative = inhibition) at 10uM"
1,COc1cc(CNCCc2ccccc2)ccc1OCC(N)=O.Cl,-17.4%
2,COCCNc1nc(-c2ccccc2)nc2ccccc12.Cl,-32.5%
3,CC(C)Sc1nc2c(cnn2-c2ccc(Cl)cc2)c(=O)[nH]1,26.2%
4,Cc1ccc(S(=O)(=O)N2[C@@H](c3cccc(Cl)c3)C(C(=O)O)=CC[C@H]2c2cccc(Cl)c2)cc1,3.05%
5,COc1ccc(CSc2cccc3cccnc23)cc1[N+](=O)[O-],1.59%
6,COc1ccc(OC)c(-c2nn(-c3ccccc3)cc2C(=O)NCC(c2cccs2)N2CCOCC2)c1 (centres unmarked),-30.2%
7,NC(=O)c1ccccc1OCC(=O)N1CCc2ccccc2C1,8.34%
8,NC(=O)C(c1ccccc1)c1ccc(C(=O)c2ccccc2)cc1 (centres unmarked),3.08%
9,NC(=O)c1nsc(C(=O)N(Cc2ccco2)C(C(=O)NCc2ccc(F)cc2)c2ccc(O)cc2)c1N (centres unmarked),-43.8%
10,Cc1cccc(NC2=C(NC(=O)c3ccccc3)C(=O)c3ccccc3C2=O)c1,-19.4%
11,N#CCCn1cc(C(=O)Nc2ccccc2Br)c(-c2ccc([N+](=O)[O-])cc2)n1,-46.9%
12,CCc1ccc2[nH]c(=O)c(CN(CCN(C)C)C(=S)NCc3ccco3)cc2c1,-52%
13,CCCCN(CC)CCNC(=O)c1cc2c(-c3ccccc3F)nn(C)c2s1,-66.7%
14,Cc1ccc(C)c(Cn2nnc3c(=O)[nH]c(C4CCN(C(=O)c5cccs5)CC4)nc32)c1,-66.5%
15,Cc1ccc(C2=CC(=O)C[C@H](c3ccc(F)cc3)C2)cc1,19.4%
16,Fc1ccc2nc(C3CCN(Cc4nc(CC5CC5)no4)CC3)[nH]c2c1,-51.9%
17,Fc1cccc(Cl)c1CSc1ccc(-c2ccco2)nn1,1.19%
18,O=C(Nc1cc(F)cc(F)c1)c1ccc(NCCc2ccccc2)c([N+](=O)[O-])c1,3.74%
19,COc1ccc(Nc2cc(C)nc(N3CCOCC3)n2)cc1,-12.2%
20,O=C(OCC(=O)N1CCc2ccccc21)C1CCCN1S(=O)(=O)c1ccc(Cl)cc1 (centres unmarked),-17.8%
